Experimental data taken from PubChem BioAssay AID504582 (Broad Institute, 2011).
About 2,300 (0.68%) of roughly 340,000 compounds were called active. Shown is part of a subset that was picked to be rich in actives. Values without a mark were called inactive. No stated cut-off is given here; in the data, active means growth rescue above about 28% (passing the limit was not always enough); inconclusive means no clear call, values can overlap the other calls.

Assay: rescue of yeast from PfHsp40 toxicity, primary screen, S. cerevisiae, ATP luminescence (AID 504582);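 further: yeast W303a lacking pdr1 and pdr3 grown in galactose medium; growth measured after three days at 30 °C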
Conditions: S. cerevisiae expressing PfHsp40, growth rescue, at 12.5 µM, active compounds read high

Compound	growth rescue
COc1ccc(C(=O)Nc2cc(C)c(NC(=O)c3ccccc3OC)cn2)cc1	1.75%
Cc1ccccc1Nc1c([N+](=O)[O-])ccc2nonc12	-0.179%
COc1cccc(C2c3[nH]c4ccccc4c3CCN2Cc2cccc(C)n2)c1 (configuration not stated)	1.72%
O=C(CSc1n[nH]c(-c2cccnc2)n1)Nc1ccc(Cl)cc1	-2.05%
CCC(C)N(C)C1CCN(C(=S)Nc2ccc(OC)cc2)CC1 (configuration not stated)	0.96%
COc1cccc(/C=N/Nc2ncc(C(F)(F)F)cc2Cl)c1O	233% (active)
COC(=O)c1nc(NC(=O)c2ccccc2)n[nH]1	-0.423%
CCN1CCN(C(=O)CN(C)S(=O)(=O)c2ccc3ccccc3c2)CC1	-0.824%
COc1cccc(-n2c(=S)sc3c(=O)n(-c4ccccc4C)c(SCC(=O)O)nc32)c1	-1.96%
CC(=O)c1cc(NC(=O)c2ccccc2)c(=O)oc1/C=C/N(C)C	1.15%
CC(=O)c1cccc(NC(=S)N2CCN(S(C)(=O)=O)CC2)c1	-0.215%
O=C(CSC1CC(=O)N(CCc2ccccc2)C1=O)Nc1ccc(Cl)cc1 (configuration not stated)	0.11%
COC(=O)[C@@H]1C[C@@]2(O)[C@@H](O)[C@@H](O)[C@@H](O)C[C@H]2N1Cc1ccc(C)s1	-0.441%
CCOC(=O)Nc1ccc2c(c1)N(C(=O)CCCl)c1ccccc1[S@]2=O	1.15%
COC(=O)[C@@H]1C[C@@]2(O)[C@H](O)[C@H](O)[C@H](O)C[C@H]2N1Cc1ccc(C)s1	-1.59%
O=S(=O)(NC1CC2CCC1C2)c1ccc(Cl)cc1 (configuration not stated)	74.5% (active)
CC(=O)N(OCc1ccc(OC(C)C)c(Cl)c1)C(C)=O	-0.894%
Cc1ccc2c(c1)N(C(=O)CCC(=O)NCc1cccnc1)CCO2	-1.04%
Cc1ccc(SC(=O)COc2ccc(C)c(C)c2)cc1	-0.169%
C=CCN1CC(C)/C(=N\O)CC1C (configuration not stated)	-0.962%
CCCCCC(=O)N1CCN(S(=O)(=O)c2ccc3c(c2)OCCCO3)CC1	1.79%
COc1ccccc1/C=N/N1CCN(Cc2ccccc2Cl)CC1	-1.43%

Compound	growth rescue
CCOC(=O)c1ccc(N2C(=O)CC(N3CCN(C(=O)c4ccccc4)CC3)C2=O)cc1 (configuration not stated)	53.1% (active)
O=C(CN(c1ccc2c(c1)OCCO2)S(=O)(=O)c1ccccc1)Nc1ccc2c(c1)OCO2	0.974%
CCN(CC)c1ccc(/C=N/NC(=O)c2cnccn2)c(O)c1	77.4% (active)
O=C(CCc1nc2sc3c(c2c(=O)[nH]1)CCCC3)NCC(=O)Nc1ccccc1Br	-1.97%
CC(=O)NNc1cc(=O)c2c(=O)n(C)c(=O)n(C)c2[nH]1	-1.81%
Cc1noc(C)c1COc1ccc(C(=O)NCCOc2ccccc2)cc1	0.221%
O=C(NNC(=O)c1cc(S(=O)(=O)N2CCCCC2)ccc1Cl)c1ccccc1O	91.7% (active)
Cc1nn(C)cc1C(=O)Nc1ccccc1Br	0.045%
CCOc1ccc(NC(=O)N2CC=C(n3c(=O)[nH]c4ccccc43)CC2)cc1	-0.78%
O=C(NN=Cc1ccccc1O)NN=Cc1ccccc1O	-0.914%
CC(C)C[C@@H](COc1ccccc1)N1CCN(CC(C)C)CCC1=O	0.09%
CC1=CC(C)(C)N(C(=O)CSc2nnc(-c3ccccc3)o2)c2ccc(C)cc21	81.1% (active)
O=C(NNC(=S)NC(=O)c1cn(-c2ccccc2)nc1-c1ccccc1)c1ccncc1	117% (active)
COc1ccccc1C(=O)Nc1ccc(OCc2nnc3c4ccccc4c(C)nn23)cc1	1.5%
COc1ccc(C2COC(=O)C2=N)c(NC(=O)c2ccccc2)c1 (configuration not stated)	-1.79%
Cn1c(C(=O)OC(C(=O)NC2CCCCC2)c2ccccn2)cc2sccc21 (configuration not stated)	1.92%
CC(C)(C)NC(=O)C(c1ccc(Cl)cc1)N(CCO)C(=O)c1snc(C(N)=O)c1N (configuration not stated)	-0.519%
O=S(=O)(NCCCc1ccccc1)c1ccc(Br)cc1	7.99%
COc1ccc(NC(=O)CSc2nc3ccccc3c(=O)n2C)cc1	-2.46%
O=S(=O)(NCc1ccccc1)c1ccc(S(=O)(=O)N2CCCC2)cc1	0.759%
O=C(COC(=O)c1ccc([N+](=O)[O-])o1)NC12CC3CC(CC(C3)C1)C2	364% (active)
Cc1ccnc2nc(C(=O)Nc3nnc(-c4ccccc4)o3)nn12	-0.238%

Compound	growth rescue
CC(C)C[C@@H](N)c1nnc(SCC(=O)c2ccc(Cl)cc2)o1	-0.522%
Cc1cccc(N2C(=O)c3ccc(C(=O)Nc4cccc(C(=O)O)c4)cc3C2=O)c1	-0.247%
CCN(CC)C(=O)COc1coc(CN2CCN(Cc3ccccc3)CC2)cc1=O	-0.869%
O=C(CN1C(=O)NC2(CCCCC2)C1=O)NCCC1=CCCCC1	-1.2%
O=C(NCCCN1CCOCC1)c1cc(-c2ccc(Cl)cc2)on1	0.597%
Cn1nccc1NC(=O)Nc1ccc(OC(F)(F)F)cc1	-0.0415%
Cc1no[n+]([O-])c1COc1ccccc1/C=C1\NC(=S)NC1=O	0.211%
Cc1ccc(S(=O)(=O)N2CCOCC2)cc1C(=O)Nc1ccccc1N1CCCC1	0.57%
O=C1c2ccccc2C(=O)N1CCC#Cc1ccc2cc(C3(O)CCCCC3)oc(=O)c2c1	0.213%
COC(=O)Cc1ccc(NC(=S)NCc2ccco2)cc1	-0.043%
COc1ccc(CCNS(=O)(=O)c2cccc3cccnc23)cc1OC	0.122%
CC1(C)CC(=O)c2c(n(S(=O)(=O)c3ccccc3)c3ccc(NS(=O)(=O)c4ccccc4)cc23)C1	-0.451%
O=S(=O)(c1ccc(OCC(O)CN2CCN(c3ccccc3Cl)CC2)cc1)N1CCOCC1 (configuration not stated)	2.31%
Cn1c(=O)n(C)c2cc(C(=O)Nc3ccc(Br)cc3)ccc21	-1.51%
CCC(C(=O)NCCC(C)C)N(Cc1ccccc1Cl)C(=O)c1snc(C(N)=O)c1N (configuration not stated)	0.982%
Cc1cc(C)cc(N)c1	-0.449%
Cc1cc(C(=O)CC#N)c(C)n1CC(F)(F)F	0.147%
CCC(CC)NC(=O)/C=C/c1cccc([N+](=O)[O-])c1	-2.62%
NC(=O)Cn1nc([N+](=O)[O-])nc1Oc1ccc(Br)cc1	1.81%
O=C(NCCN1CCOCC1)c1cc(Sc2cccc(Cl)c2)nc2ccccc12	1.79%
Cc1ccc(-n2c(C)nnc2SCC(=O)NC2CC2)cc1	0.655%
COc1ccc2[nH]c3c(c2c1)CCN[C@H]3C	-1.47%

Compound	growth rescue
O=C(OCc1ccc(-c2ccccc2)cc1)c1cccc(O)c1	179% (active)
Oc1ccc(Br)cc1/C=N/Nc1ccccn1	246% (active)
Cc1cccc(CCNS(=O)(=O)c2ccc(S(=O)(=O)NC3CCCC3)cc2)c1	0.473%
CC(=NCc1ccco1)c1c(C(F)(F)F)[nH]n(-c2nc3ccccc3s2)c1=O	-0.486%
NC(=O)NC(=O)CSc1nc2cc([N+](=O)[O-])ccc2n1-c1cccc(C(F)(F)F)c1	0.555%
CC[C@]12c3[nH]c4ccc(OC)cc4c3CCN1C(=O)C(CC(=O)NCc1ccco1)C[C@@H]2C(=O)N1CCN(C(=O)C2CC2)CC1 (some centres not stated)	-1.76%
Cc1csc(NC(=S)Nc2cccc(Cl)c2)n1	118% (active)
Cn1ccc(=Nc2ccc(NC(=O)c3ccc(N=c4ccn(C)c5ccc([N+](=O)[O-])cc45)cc3)cc2)cc1	236% (active)
CC1(C)C2CCC1(C)C(OC(=O)CCn1ccnc1)C2 (configuration not stated)	-1.93%
Cc1ccccc1NC(=O)C1CCCN(C(=O)NCc2ccccc2)C1 (configuration not stated)	-1.16%
Cc1ccccc1NCC(=O)N/N=C\c1ccc([N+](=O)[O-])s1	406% (active)
COc1ccc(CCNC(=O)COC(=O)c2cnc(Cl)c(Cl)c2)cc1	-2.56%
Cc1ccc2nc(C)c3c(c2c1)N(c1ccccc1)CC3	-0.127%
CCCc1nc2sc3c(c2c(=O)n1NC(=O)CCCl)CCCC3	-0.355%
COc1ccc(CS(=O)/C(Cl)=C(/Cl)C(=O)Nc2ccc(OC)nc2)cc1 (configuration not stated)	81.6% (active)
Cc1onc(-c2c(Cl)cccc2Cl)c1C(=O)NNC(=O)c1c(-c2c(Cl)cccc2Cl)noc1C	-0.106%
COC(=O)c1sc(N)c(C(=O)OC)c1COC(=O)CNS(=O)(=O)c1ccc(C)cc1	0.164%
COc1ccc(NC(=O)/C(Cl)=C(/Cl)S(=O)Cc2ccc(C)cc2)cn1 (configuration not stated)	278% (active)
Cc1ccc(/C=N/NC(=O)C2=NNC(c3ccccc3)(c3ccccc3)C2)c(O)c1	-0.682%
Cc1nn(Cc2ccccc2Cl)c(C)c1NC(=O)Cn1nc([N+](=O)[O-])c(Cl)c1C	-0.0385%
COc1ccc2c(c1)C=CC1(O2)N(CCO)c2ccccc2C1(C)C (configuration not stated)	-0.159%
COc1ccccc1/C=C1\SC(=O)N(CCC(=O)N(C)C2CCS(=O)(=O)C2)C1=O (configuration not stated)	-0.442%

Compound	growth rescue
COc1cc(NC(=O)COc2ccccc2Cl)ccc1NC(=O)C(C)C	1.17%
COc1cc(C)cc(CN2CCC(Cc3ccccc3)CC2)c1O	0.509%
COc1ccc(N2CCN(c3ccc([N+](=O)[O-])cc3Cl)CC2)cc1	-0.626%
Cc1ccc(-c2nn(C(C)(C)C)c3ncnc(N)c23)cc1	263% (active)
O=C(/C=C/c1ccccc1[N+](=O)[O-])OCC(=O)N1CCCC1	48.9% (active)
Cc1cccc(OCC(O)CN2CCN(S(=O)(=O)c3ccc(C)cc3C)CC2)c1 (configuration not stated)	0.709%
CC(C)N(C(=O)CSc1nnc(NC2CC2)s1)c1ccccc1	0.892%
C/C(=N\NC(=O)c1ccc(NS(=O)(=O)c2cccs2)cc1)c1ccc2ccccc2c1	-0.368%
O=C(Nc1ccc2ccccc2c1[N+](=O)[O-])c1ccccc1	0.461%
Cc1c(C(=O)Nc2ccccn2)oc2ccc(Br)cc12	-0.794%
CC(=O)/C(=N\Nc1ccc(Cl)cc1Cl)Sc1cccc2cccnc12	67.7% (active)
Cc1cccc(-c2oc3ccc(-c4ccc5c(c4)OCO5)cc3c2C#Cc2cncn2C)c1	0.141%
CN1CCN(C(=O)N2c3ccccc3CCc3ccccc32)CC1	-1.45%
Cn1cccc1C(C#N)c1ccccc1C#N (configuration not stated)	-0.257%
Nc1ccccc1SC(C[N+](=O)[O-])c1ccccc1 (configuration not stated)	33.7% (active)
O=C(COC(=O)c1ccc(Br)o1)NC12CC3CC(CC(C3)C1)C2	4.21%
CCC(=O)Nc1sc(C(=O)Nc2ccccc2)c(C)c1C(=O)OC	4.36%
Cc1cc(NC(=O)CN2CCCC(C)C2)n(-c2nc3ccccc3s2)n1 (configuration not stated)	-1.25%
CN(C)CCCn1c(SCCN2C(=O)c3ccccc3C2=O)nc2ccccc2c1=O	-0.077%
